# Results reported in PubChem BioAssay (NCI).
# This is part of a sample that, as a whole, favours compounds with a hit. Of some 79,000 tested, about 15% had one in any assay. A number with no mark means an inactive call. Active and inactive are the calls of the source. Rule as the data show it: active = growth inhibition above about 70%; inactive = the rest.
# Experiments:
# [1] = NCI Yeast Anticancer Drug Screen. Data for the rad50 strain (AID 155);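 also: 0% = growth of vehicle-only cultures of the same strain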; settings: S. cerevisiae rad50 strain growth inhibition, active compounds read high
# Procedure, shortened: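 Vehicle-treated cultures provide the reference for the growth inhibition reported for compound-exposed, repair-deficient yeast.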
# [2] = NCI Yeast Anticancer Drug Screen. Data for the mec2-1 strain (AID 157); settings: S. cerevisiae mec2-1 strain, active compounds read high
# Procedure, shortened: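 Cells of the genetically defined mec2-1 yeast strain are incubated with test compound. Inhibition of growth is calculated against vehicle-treated controls.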
# [3] = NCI Yeast Anticancer Drug Screen. Data for the sgs1 mgt1 strain (AID 161);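 also: 0% = growth of cultures given vehicle only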; settings: S. cerevisiae sgs1 mgt1 strain, active compounds read high
# Procedure, shortened: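 Read-out: growth inhibition vs vehicle controls. Cells: mutant yeast strain deficient in DNA damage repair.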
# [4] = NCI Yeast Anticancer Drug Screen. Data for the cln2 rad14 strain (AID 165);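 also: 0% = growth equal to vehicle treated cultures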; settings: S. cerevisiae cln2 rad14 strain, active compounds read high
# Procedure, shortened: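 The screen exposed genetically defined yeast (cln2 rad14) to test compounds and scored growth inhibition relative to vehicle-treated controls.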
# [5] = NCI Yeast Anticancer Drug Screen. Data for the bub3 strain (AID 167); settings: S. cerevisiae bub3 mutant strain, active compounds read high
# Procedure, shortened: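 Mutant yeast screening strain plus compound; vehicle-treated cultures serve as the 0% inhibition reference.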
# [6] = NCI Yeast Anticancer Drug Screen. Data for the wt2 strain (AID 169); settings: S. cerevisiae wt2 strain growth inhibition, active compounds read high
# Procedure, shortened: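 Steps: yeast strain treated with compound; growth recorded; inhibition calculated relative to cultures given vehicle alone.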
# [7] = NCI Yeast Anticancer Drug Screen. Data for the mlh1 rad18 strain (AID 175); settings: S. cerevisiae mlh1 rad18 strain growth inhibition, active compounds read high
# Procedure, shortened: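 Compound-treated yeast growth, normalised to vehicle controls. Strain bears defined DNA repair mutations.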
# [8] = at 5.0 µM (retest, dose inferred, filed as 0.5)
# [9] = at 50.0 µM (retest, dose inferred, filed as 5.0)
compound,measurement,setting,value
COc1ccc(CC(=O)c2ccc(O)cc2O)cc1,growth inhibition,[1]; [8],30%
same,growth inhibition,[1]; [9],90% (active)
same,growth inhibition,[1]; at 50.0 µM,49.5%
same,growth inhibition,[2]; [8],38%
same,growth inhibition,[2]; [9],80% (active)
same,growth inhibition,[2]; at 50.0 µM,42.3%
same,growth inhibition,[3]; [8],-22%
same,growth inhibition,[3]; [9],73% (active)
same,growth inhibition,[3]; at 50.0 µM,54.8%
same,growth inhibition,[4]; [8],64%
same,growth inhibition,[4]; [9],76% (active)
same,growth inhibition,[4]; at 50.0 µM,52.2%
same,growth inhibition,[5]; [8],-6%
same,growth inhibition,[5]; [9],71% (active)
same,growth inhibition,[5]; at 50.0 µM,77.1% (active)
same,growth inhibition,[6]; at 1.2 µM,-4%
same,growth inhibition,[6]; at 3.7 µM,-4%
same,growth inhibition,[6]; at 11.0 µM,-13%
same,growth inhibition,[6]; at 33.0 µM,14%
same,growth inhibition,[6]; at 100.0 µM,91% (active)
Cc1ccc(S(=O)(=O)NC2CCCCCCC2)cc1,growth inhibition,[1]; [8],45%
same,growth inhibition,[1]; [9],96% (active)
same,growth inhibition,[1]; at 50.0 µM,77% (active)
same,growth inhibition,[2]; [8],30%
same,growth inhibition,[2]; [9],89% (active)
same,growth inhibition,[2]; at 50.0 µM,64.2%
same,growth inhibition,[3]; [8],42%
same,growth inhibition,[3]; [9],16%
same,growth inhibition,[3]; at 50.0 µM,79% (active)
same,growth inhibition,[4]; [8],48%
same,growth inhibition,[4]; [9],46%
same,growth inhibition,[4]; at 50.0 µM,60%
same,growth inhibition,[5]; [8],97% (active)
same,growth inhibition,[5]; [9],95% (active)
same,growth inhibition,[5]; at 50.0 µM,89.3% (active)
same,growth inhibition,[6]; at 1.2 µM,-4%
same,growth inhibition,[6]; at 3.7 µM,-17%
same,growth inhibition,[6]; at 11.0 µM,-23%
same,growth inhibition,[6]; at 33.0 µM,23%
same,growth inhibition,[6]; at 100.0 µM,98% (active)
same,growth inhibition,[7]; [8],40%
same,growth inhibition,[7]; [9],99% (active)
same,growth inhibition,[7]; at 50.0 µM,82.8% (active)
Cc1nc2c(nc1C)C(=O)c1ccccc1C2=O,growth inhibition,[1]; [8],19%
same,growth inhibition,[1]; [9],98% (active)
same,growth inhibition,[1]; at 50.0 µM,85.9% (active)
same,growth inhibition,[2]; [8],14%
same,growth inhibition,[2]; [9],99% (active)
same,growth inhibition,[2]; at 50.0 µM,82.4% (active)
same,growth inhibition,[3]; [8],22%
same,growth inhibition,[3]; [9],97% (active)
same,growth inhibition,[3]; at 50.0 µM,71.4% (active)
same,growth inhibition,[4]; [8],11%
same,growth inhibition,[4]; [9],91% (active)
same,growth inhibition,[4]; at 50.0 µM,31.9%
same,growth inhibition,[5]; [8],30%
same,growth inhibition,[5]; [9],99% (active)
same,growth inhibition,[5]; at 50.0 µM,67.3%
same,growth inhibition,[7]; [8],27%
same,growth inhibition,[7]; [9],99% (active)
CCOC(=O)c1c[nH]c2cc(C(F)(F)F)ccc2c1=O,growth inhibition,[1]; [8],52%
same,growth inhibition,[1]; [9],93% (active)
same,growth inhibition,[1]; at 50.0 µM,52%
same,growth inhibition,[2]; [8],74% (active)
same,growth inhibition,[2]; [9],96% (active)
same,growth inhibition,[2]; at 50.0 µM,-0.25%
same,growth inhibition,[3]; [8],-23%
same,growth inhibition,[3]; [9],-11%
same,growth inhibition,[3]; at 50.0 µM,26.3%
same,growth inhibition,[4]; [8],9%
same,growth inhibition,[4]; [9],24%
same,growth inhibition,[4]; at 50.0 µM,9.15%
same,growth inhibition,[5]; [8],22%
same,growth inhibition,[5]; [9],2%
same,growth inhibition,[5]; at 50.0 µM,69.9%
same,growth inhibition,[6]; at 1.2 µM,-3%
same,growth inhibition,[6]; at 3.7 µM,-8%
same,growth inhibition,[6]; at 11.0 µM,-9%
same,growth inhibition,[6]; at 33.0 µM,-10%
same,growth inhibition,[6]; at 100.0 µM,-10%
same,growth inhibition,[7]; [8],56%
same,growth inhibition,[7]; [9],99% (active)
same,growth inhibition,[7]; at 50.0 µM,1.5%
CCO/C=C1\SC(=S)N(c2cccc(O)c2)C1=O,growth inhibition,[1]; [8],57%
same,growth inhibition,[1]; [9],100% (active)
same,growth inhibition,[1]; at 50.0 µM,28.4%
same,growth inhibition,[2]; [8],74% (active)
same,growth inhibition,[2]; [9],100% (active)
same,growth inhibition,[2]; at 50.0 µM,15.3%
same,growth inhibition,[3]; [8],13%
same,growth inhibition,[3]; [9],90% (active)
same,growth inhibition,[3]; at 50.0 µM,40.4%
same,growth inhibition,[4]; [8],29%
same,growth inhibition,[4]; [9],72% (active)
same,growth inhibition,[4]; at 50.0 µM,-2.6%
same,growth inhibition,[5]; [8],6%
same,growth inhibition,[5]; [9],91% (active)
same,growth inhibition,[5]; at 50.0 µM,40.2%
same,growth inhibition,[6]; at 1.2 µM,-13%
same,growth inhibition,[6]; at 3.7 µM,-13%
same,growth inhibition,[6]; at 11.0 µM,-13%
same,growth inhibition,[6]; at 33.0 µM,22%
same,growth inhibition,[6]; at 100.0 µM,96% (active)
same,growth inhibition,[7]; [8],54%
same,growth inhibition,[7]; [9],100% (active)
same,growth inhibition,[7]; at 50.0 µM,70.3% (active)
CCCCCC(C)c1ccc(O)c(C)c1 (configuration not stated),growth inhibition,[1]; [8],49%
same,growth inhibition,[1]; [9],94% (active)
same,growth inhibition,[1]; at 50.0 µM,81.7% (active)
same,growth inhibition,[2]; [8],49%
same,growth inhibition,[2]; [9],95% (active)
same,growth inhibition,[2]; at 50.0 µM,56.2%
same,growth inhibition,[3]; [8],-10%
same,growth inhibition,[3]; [9],43%
same,growth inhibition,[3]; at 50.0 µM,68.9%
same,growth inhibition,[4]; [8],41%
same,growth inhibition,[4]; [9],75% (active)
same,growth inhibition,[4]; at 50.0 µM,61.7%
same,growth inhibition,[5]; [8],32%
same,growth inhibition,[5]; [9],55%
same,growth inhibition,[5]; at 50.0 µM,86.1% (active)
same,growth inhibition,[6]; at 1.2 µM,4%
same,growth inhibition,[6]; at 3.7 µM,-2%
same,growth inhibition,[6]; at 11.0 µM,-6%
same,growth inhibition,[6]; at 33.0 µM,0%
same,growth inhibition,[6]; at 100.0 µM,99% (active)
same,growth inhibition,[7]; [8],45%
same,growth inhibition,[7]; [9],99% (active)
same,growth inhibition,[7]; at 50.0 µM,72.5% (active)
O=Cc1cc([N+](=O)[O-])ccc1O.[Eu],growth inhibition,[1]; [8],28%
same,growth inhibition,[1]; [9],51%
same,growth inhibition,[1]; at 50.0 µM,81.3% (active)
same,growth inhibition,[2]; [8],46%
same,growth inhibition,[2]; [9],69%
same,growth inhibition,[2]; at 50.0 µM,86.1% (active)
same,growth inhibition,[3]; [8],-4%
same,growth inhibition,[3]; [9],95% (active)
same,growth inhibition,[3]; at 50.0 µM,91.2% (active)
same,growth inhibition,[4]; [8],18%
same,growth inhibition,[4]; [9],97% (active)
same,growth inhibition,[4]; at 50.0 µM,83.2% (active)
same,growth inhibition,[5]; [8],49%
same,growth inhibition,[5]; [9],96% (active)
same,growth inhibition,[5]; at 50.0 µM,85.8% (active)
same,growth inhibition,[6]; at 1.2 µM,6%
same,growth inhibition,[6]; at 3.7 µM,7%
same,growth inhibition,[6]; at 11.0 µM,20%
same,growth inhibition,[6]; at 33.0 µM,36%
same,growth inhibition,[6]; at 100.0 µM,98% (active)
same,growth inhibition,[7]; [8],29%
same,growth inhibition,[7]; [9],64%
same,growth inhibition,[7]; at 50.0 µM,86.2% (active)
